The whole screen tested about 320,000 compounds, of which about 2,100 (0.66%) were called active. Roughly 53% stayed inconclusive and do not appear here. Calls come from the whole dose curve; as a rule, active = well fitted inhibition curve with a large enough effect in the signal ratio, with a control signal flat (not every such curve was filed as active); inconclusive = small, poorly fitted or top-dose-only effect, or effect the other way, or a change in a side signal; inactive = flat fitted curve, though single readings scatter; the % refers to the signal ratio. This excerpt belongs to a sample that is enriched for actives.
Potency is the fitted concentration of half-maximal effect.

The nature of the assay: qHTS Assay for Lipid Storage Modulators in Drosophila S3 Cells.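 For cell number change: cells counted by Cell Tracker Red CMTPX staining in the red channel.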 For lipid storage change, negative = inhibition: % is set by controls: 0 for no effect and ±100 for the full control effect. The following applies: BODIPY lipid droplet fluorescence, 18-24 h, cells fed with added oleic acid; cell number change: measured here: cell count max response; series mostly up to 46.1 µM; lipid storage change, negative = inhibition: at the top concentration. The method in brief:
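Drosophila S3 cells loaded with oleic acid (400 uM, as added) and compounds at several concentrations; lipid droplets imaged by 488-nm laser-scanning cytometry, 500–530 nm intensity and object ratio to cell channel. Percent activity normalized to 20 uM Triacsin C.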
For orientation: Quantitative high-throughput screening tests each substance at several concentrations.
Regarding `CCc1nc(C)cn1S(=O)(=O)c1ccc([N+](=O)[O-])cc1`, the “lipid storage change, negative = inhibition” value is -3.24% (inactive) and the cell number change is 7.81%.
Take `Cc1ccc(C(=O)c2c(NC(=O)CSc3nnc(N)s3)sc3c2CCCC3)cc1`: the Potency is 18.4 µM (active) and the cell number change was -2.02%.
As for `Cc1nc(Cl)sc1C(=O)Nc1ccc(C(F)(F)F)cc1`, the Potency was 1.64 µM (active) and the cell number change came to -0.73%.
Turning to `O=C(COc1ccc(Br)cc1)NCCCn1ccnc1`, the “lipid storage change, negative = inhibition” value is -17.2% (inactive) and the cell number change is 9.25%.
Regarding `CCOC(=O)c1cc(C(=O)NN)c(=O)[nH]c1C`, the “lipid storage change, negative = inhibition” value is -8.78% (inactive) and the cell number change was -9.94%.
Turning to `COC(=O)CCCCCCCCCC[N+]1(C)CCCCC1`, the “lipid storage change, negative = inhibition” value is 7.23% (inactive) and the cell number change was 12.8%.
The corresponding values for `O=C(O)CCn1c(=S)oc2ccccc21` are -6.79% (inactive) and 2.74%.
On to `CCC(CC)C(=O)NCCc1ccc(S(N)(=O)=O)cc1`, for which the “lipid storage change, negative = inhibition” value was 0.195% (inactive) and the cell number change is -8.96%.
`CC(C)[C@H](NC(=O)C1(c2ccccc2)CCN(C(=O)OC(C)(C)C)CC1)C(=O)O`: the “lipid storage change, negative = inhibition” value is -1.69% (inactive) and the cell number change is 0.279%.
The corresponding values for `NC(=O)COc1c(-c2ccccc2)oc2ccccc2c1=O` are 28.7% (inactive) and 0.203%.
For `Cc1cc(C)cc(NC(=O)COc2coc(CN3CCc4ccccc4C3)cc2=O)c1` the same measures were -14.9% (inactive) and -22.1%.
Consider `COc1ccc(S(=O)(=O)N(C)c2ccc(C(=O)N3CCOCC3)cc2)cc1OC`, for which the call was inactive.
For the compound `CC(=O)NNc1[nH]c2c(c(=O)c1[N+](=O)[O-])c(=O)n(C)c(=O)n2C`, the “lipid storage change, negative = inhibition” value is -5.91% (inactive) and the cell number change was -5.05%.
With `OCCN1CCN(c2cc(C(F)(F)F)nc3c(F)cccc23)CC1`, the outcome was inactive and the cell number change is 16.3%.
As to `COc1ccccc1CN(C)C(=O)C(c1ccccc1)c1ccccc1`, the Potency was 20.6 µM (active) and the cell number change came out at 14.8%.
Take `CCCn1c(-c2cccc([N+](=O)[O-])c2)nc2c1c(=O)[nH]c(=O)n2Cc1ccccc1`: the “lipid storage change, negative = inhibition” value was 18.3% (inactive) and the cell number change was 1.66%.
`CS(=O)(=O)N1CCN(c2ccc(C(=O)N3CCOCC3)cc2[N+](=O)[O-])CC1`: the “lipid storage change, negative = inhibition” value was 0.674% (inactive) and the cell number change stood at 10.2%.
On to `CN1CCN(C(=O)c2ccc(Oc3ccc([N+](=O)[O-])cc3)cc2)CC1`, for which the compound was called inactive.
With `Cc1ccc(Sc2ncccc2[N+](=O)[O-])cc1`, the compound was classed as inactive and the cell number change was found to be -12.8%.
For the compound `O=[N+]([O-])c1ccc(CN2CCCCCC2)s1`, the “lipid storage change, negative = inhibition” value is -6.35% (inactive) and the cell number change was -8.81%.
In the case of `C=CCn1c(=S)[nH]c2scc(-c3ccco3)c2c1=O`, the outcome was inactive and the cell number change is 8.4%.
In the case of `COc1ccc(S(=O)(=O)N(C)c2ccc(C(=O)N3CCCCC3)cc2)cc1OC`, the “lipid storage change, negative = inhibition” value is 6.04% (inactive) and the cell number change came out at 2.05%.
As for `CCOc1cccc(OCCn2cnc3ccccc3c2=O)c1`, the “lipid storage change, negative = inhibition” value was 5.79% (inactive) and the cell number change is 10.8%.
Consider `COc1cccc(NC(=O)c2sc3nc4n(c(=O)c3c2C)CCC4)c1`, for which the Potency is 4.11 µM (active) and the cell number change was -27.4%.
For the compound `Cc1sc2nc(-c3cccs3)oc(=O)c2c1C`, the “lipid storage change, negative = inhibition” value was 0.745% (inactive) and the cell number change came to 5.53%.
Regarding `O=C(Nc1ccc(Br)cc1)C1CCCN(C2=NS(=O)(=O)c3ccccc32)C1` (stereo not given), the “lipid storage change, negative = inhibition” value was 7.4% (inactive) and the cell number change is 0.774%.
As for `O=C(COC(=O)c1ccccn1)Nc1cccc(Cl)c1`, the “lipid storage change, negative = inhibition” value was -15.1% (inactive) and the cell number change came out at -4.94%.
The corresponding values for `NC(=O)c1ccsc1NC(=O)COC(=O)COc1ccccc1F` are 8.92% (inactive) and -3.04%.
With `Cc1nnc2n(c1=O)C(CS(=O)(=O)c1ccc3ccccc3c1)CS2` (stereo not given), the “lipid storage change, negative = inhibition” value is 7.18% (inactive) and the cell number change came to 2.91%.
With `CCn1c(SCC(=O)NC2CC2)nnc1C(C)Oc1ccccc1` (stereo not given), the “lipid storage change, negative = inhibition” value was 5.84% (inactive).
As to `CC(C)CNC(=O)c1ccc(Cl)c(Cl)c1`, the “lipid storage change, negative = inhibition” value was 11.7% (inactive) and the cell number change amounted to -14.4%.
The corresponding values for `COc1cccc(C2/C(=C(/O)c3ccc4c(c3)OCO4)C(=O)C(=O)N2CCN2CCOCC2)c1` (stereo not given) are -7.15% (inactive) and 25.8%.
For `CC(C(=O)NC1CCS(=O)(=O)C1)N1C(=O)/C(=C/c2ccc(Cl)cc2)SC1=S` (stereo not given), the Potency was 20.6 µM (active) and the cell number change amounted to -12.5%.
Take `CN(CC(=O)Nc1ccc(Cl)c(Cl)c1)C(=O)CNC(=O)Cc1ccccc1`: the “lipid storage change, negative = inhibition” value is 19% (inactive) and the cell number change stood at -4.02%.
Regarding `COc1cccc(CNC(=O)c2ccc(C(=O)NCc3cccc(OC)c3)cc2)c1`, the compound was classed as inactive.
On to `COc1ccc(CCC(=O)OCC(=O)Nc2ccccc2)cc1`, for which the call was inactive and the cell number change is 3.15%.
In the case of `COc1ccc(CNS(=O)(=O)c2ccc(-n3cnnn3)c(C)c2)cc1`, the Potency was 18.4 µM (active) and the cell number change was -1.28%.
For the compound `CC1CN(C(=O)CN2C(=O)c3ccccc3C2=O)CC(C)O1` (stereo not given), the Potency was 23.1 µM (active) and the cell number change is -24.9%.
In the case of `O=C1Nc2ccccc2C1(O)Cc1ccncc1` (stereo not given), the Potency is 13 µM (active) and the cell number change was 1.32%.
For `CC(=O)c1c(C)nn(-c2ccccc2)c1C`, the “lipid storage change, negative = inhibition” value was 7.42% (inactive) and the cell number change was 16.2%.
Turning to `N#C/C(=C\c1ccccc1Cl)C(=O)Nc1ccccn1`, the Potency was 25.9 µM (active) and the cell number change worked out at 7.44%.
Turning to `Cc1ccc(NC(=O)c2c(O)c3ccccc3n(C)c2=O)nc1`, the compound was classed as inactive and the cell number change is -15.8%.
Regarding `COc1ccc(C(=O)NC(C)C2CC3CCC2C3)c(OC)c1` (stereo not given), the compound was called inactive and the cell number change was 14.1%.
With `Cc1ccc(C(=O)CCC(=O)OCC(=O)N(CC(C)C)c2c(N)n(Cc3ccccc3)c(=O)[nH]c2=O)cc1`, the “lipid storage change, negative = inhibition” value was 24.4% (inactive) and the cell number change worked out at 20.5%.
In the case of `O=C(NCc1cccnc1)C1CCCN(Cc2cnn(-c3ccccc3)c2-n2cccc2)C1` (stereo not given), the “lipid storage change, negative = inhibition” value is 0.331% (inactive) and the cell number change was -3.38%.
Consider `NS(=O)(=O)c1ccc(CNC(=O)c2cc(=O)c3cc(Cl)ccc3o2)cc1`, for which the “lipid storage change, negative = inhibition” value is -0.959% (inactive) and the cell number change was -18%.
As for `COc1ccc(/C=N/OCC(=O)N2CC3(C)CC2CC(C)(C)C3)cc1` (stereo not given), the “lipid storage change, negative = inhibition” value was 0.198% (inactive) and the cell number change was 10.1%.

Values taken from PubChem BioAssay AID2685 (National Center for Advancing Translational Sciences (NCATS), 2010).
